Compound activity from PubChem.
Hits are enriched below; roughly 9.4% of the tested compounds scored in any of these assays.
NPC1 prom act: qHTS Assay for NPC1 Promoter Activators | Huh7 NPC1 promoter luciferase reporter, 24 h | Potency, µM (titrated, usually from 9.22 µM), hits mostly activators | 2.4% of 320,000 active | AID 485313, 2010; further: nearly all actives have a fitted effect of over 60% in size
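Luminescence read-out of NPC1 promoter-driven luciferase in stably transfected Huh7 cells; compounds delivered in DMSO and left 24 h at 37C, 5% CO2, qHTS titration format.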
FLuc modulator: qHTS profiling assay for firefly luciferase inhibitor/activator using purifed enzyme and Km concentrations of substrates (counterscreen for miR-21 project). purified FLuc, Km substrates, luminescence inhibition. Potency, µM (titrated, usually from 57.5 µM), usual class: inhibitors. 6.9% of 360,000 active. AID 588342, 2011; further: nearly all actives have a fitted effect of over 55% in size
Target sequence (P08659 whole entry, looked up): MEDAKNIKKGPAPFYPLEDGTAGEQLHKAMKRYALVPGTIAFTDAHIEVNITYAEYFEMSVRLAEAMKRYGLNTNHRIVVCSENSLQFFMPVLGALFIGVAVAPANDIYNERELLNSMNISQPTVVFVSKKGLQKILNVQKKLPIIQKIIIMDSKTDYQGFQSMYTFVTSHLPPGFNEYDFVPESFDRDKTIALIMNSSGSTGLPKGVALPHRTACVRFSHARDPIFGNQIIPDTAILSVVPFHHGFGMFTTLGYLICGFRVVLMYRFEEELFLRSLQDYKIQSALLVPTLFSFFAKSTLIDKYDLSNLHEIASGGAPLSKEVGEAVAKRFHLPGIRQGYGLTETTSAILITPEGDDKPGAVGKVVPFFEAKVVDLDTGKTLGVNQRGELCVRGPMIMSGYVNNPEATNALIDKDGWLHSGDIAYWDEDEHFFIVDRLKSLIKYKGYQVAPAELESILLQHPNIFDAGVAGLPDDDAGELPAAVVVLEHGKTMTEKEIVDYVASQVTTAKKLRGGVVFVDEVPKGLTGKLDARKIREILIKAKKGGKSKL
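Purified P. pyralis luciferase (10nM final) with 10uM D-luciferin and 10uM ATP (Km levels) in 50mM Tris acetate pH 7.5, 10mM Mg acetate, 0.01% Tween-20, 0.05% BSA; qHTS 6-point titration, ~60 µM downward; luminescence read.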
Rab9 promoter act: qHTS Assay for Rab9 Promoter Activators; Huh7 Rab9 promoter-luciferase reporter, luminescence, 24 h; Potency, µM (highest dose often 9.22 µM), usual class: activators; AID 485297, 2010; 2.8% of 320,000 active; further: nearly all actives have a fitted effect of over 60% in size
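Huh7 cells stably carrying Rab9 promoter–luciferase reporter, plated 1500 cells/well, compound added after 2 h and incubated 24 h at 37 °C; luciferase luminescence then read after 10 min with detection reagent.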
SMN2 splice enh: qHTS Assay for Enhancers of SMN2 Splice Variant Expression | HEK293 SMN2-luciferase splicing reporter, luminescence, 30-36 h | Potency, µM (top dose mostly 46.1 µM), actives largely listed as activators | 2.8% of 210,000 active | AID 1458, 2008; further: nearly all actives have a fitted effect of over 55% in size
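HEK293 cells carry an SMN2 […]–luciferase reporter in which exon 7 inclusion puts luciferase in frame. Cells were plated 10-12 h before compound addition, then incubated 30-36 h at 37C. ONE-Glo luminescence was read; sodium butyrate at 4.5 mM final served as control.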
ELG1 genotoxic: qHTS screen for small molecules that induce genotoxicity in human embryonic kidney (HEK293T) cells expressing luciferase-tagged ELG1. AID 504466, 2011. Potency, µM (series often up to 46 µM), hits mostly activators. 1.3% of 330,000 active. HEK293T ELG1-luciferase reporter, luminescence, 16 h; further: nearly all actives have a fitted effect of over 60% in size
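HEK293T cells expressing luciferase-tagged ELG1 were exposed to compound or DMSO vehicle for 16 hr at 37 °C and 5% CO2. Luciferase activity was then measured with ONE-Glo after 30 min at room temperature.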
ELG1 DNA repair: qHTS screen for small molecules that inhibit ELG1-dependent DNA repair in human embryonic kidney (HEK293T) cells expressing luciferase-tagged ELG1; HEK293T ELG1-luciferase reporter, luminescence, 16 h; DNA damage induced by 5-fluorouridine; Potency, µM (series often up to 46.1 µM), actives largely listed as inhibitors; 2.3% of 330,000 active; further: nearly all actives have a fitted effect of over 55% in size
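Overnight (16 hr) co-exposure of 2,000 cells/well to 5-fluorouridine and compound at 37 °C preceded detection. Luciferase was quantified via ONE-Glo luminescence; loss of signal denotes inhibition.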
Numbers stand for hits; [ ] = another dose, or the depositor's remark. The call rests on the fitted dose curve; in most records, active means well fitted curve in the direction sought with a large enough effect; inconclusive means small, poorly fitted or top-dose-only effect, or another doubt; inactive means no such curve, though single readings can be large; an effect the other way counts as inactive or inconclusive.

Screening CC1CCN(C(=O)CSc2ccc(-c3ccc4c(c3)OCCO4)nn2)CC1 returned NPC1 prom act inactive, FLuc modulator 10.7µM, Rab9 promoter act inactive, ELG1 genotoxic inactive and ELG1 DNA repair inconclusive.
Screening O=C(O)CCN1C(=O)/C(=C/c2ccc(-c3nc4ccccc4s3)o2)SC1=S returned NPC1 prom act inactive, FLuc modulator inconclusive, Rab9 promoter act inactive, SMN2 splice enh inactive, ELG1 genotoxic inactive and ELG1 DNA repair inconclusive.
For COc1ccccc1C(=O)NNC(=O)c1ccncc1 the results were NPC1 prom act inactive, FLuc modulator inactive, Rab9 promoter act inactive, SMN2 splice enh inactive, ELG1 genotoxic inactive and ELG1 DNA repair inconclusive.
`Cc1ccc(NC(=O)c2ccc(-c3cccc(Cl)c3C)o2)cc1` gave FLuc modulator 7.6µM and SMN2 splice enh inactive.
COc1ccc(NC(=O)Nc2sc3nc4n(c(=O)c3c2C)CCC(C)CC4)cc1OC (centres undefined) was read as FLuc modulator inactive and SMN2 splice enh inactive.
`CCC1CCCCN1S(=O)(=O)c1ccc(NC(=O)c2cccs2)cc1` (centres undefined) gave NPC1 prom act inactive, FLuc modulator inactive, Rab9 promoter act inactive, SMN2 splice enh inactive, ELG1 genotoxic inactive and ELG1 DNA repair 21µM.
Screening COc1ccc(-c2ccc(SCC(=O)N3CCOCC3)nn2)cc1OC returned NPC1 prom act inactive, FLuc modulator 15.1µM, Rab9 promoter act inactive, SMN2 splice enh inactive, ELG1 genotoxic inconclusive and ELG1 DNA repair inactive.
CN(c1ccccc1)S(=O)(=O)c1nnc(NC(=O)c2ccccc2)s1 was read as FLuc modulator 0.19µM.
CC(=O)c1ccc(NC(=O)c2ccc(-c3nc(COc4ccc(C)cc4)c(C)o3)cc2)cc1 was read as FLuc modulator inactive.
For CCOC(=O)C1CCCN(C(=O)c2cc(COc3ccc(C)nc3)on2)C1 (centres undefined) the results were NPC1 prom act inactive, FLuc modulator inconclusive, Rab9 promoter act inactive, ELG1 genotoxic inactive and ELG1 DNA repair inconclusive.
`CC(=O)NCCNC(=O)CCCn1c(=O)[nH]c2ccsc2c1=O` gave FLuc modulator inactive and SMN2 splice enh inactive.
COc1cccc(C(=O)N(C)CC(=O)Nc2ccc(F)c(F)c2F)c1 was read as NPC1 prom act inactive, FLuc modulator inactive, Rab9 promoter act inactive, ELG1 genotoxic inactive and ELG1 DNA repair inactive.
For CC1(c2ccc(NC(=O)c3ccccc3F)cc2)CC1(Cl)Cl (centres undefined) the results were NPC1 prom act 3.5µM, FLuc modulator 8.5µM, Rab9 promoter act 2.5µM, ELG1 genotoxic inconclusive and ELG1 DNA repair inconclusive.
`Oc1ccc(-c2csc(Nc3ccccn3)n2)c(O)c1` gave NPC1 prom act 1.78µM, FLuc modulator 4.78µM, Rab9 promoter act 3.16µM, ELG1 genotoxic 9.2µM and ELG1 DNA repair inconclusive.
Screening CC(/C=N/NC(=O)c1ccncc1)=C\c1ccc(C(C)C)cc1 returned NPC1 prom act inactive, FLuc modulator inconclusive, Rab9 promoter act 2.82µM, ELG1 genotoxic inactive and ELG1 DNA repair inconclusive.
Screening CN1CCN(c2ccc(S(=O)(=O)N3CCOCC3)cc2NC(=O)CC(C)(C)C)CC1 returned NPC1 prom act inactive, FLuc modulator inactive, Rab9 promoter act inactive, ELG1 genotoxic inactive and ELG1 DNA repair inactive.
Screening N#C/C(=C\c1ccc(O)cc1)c1nc2ccccc2o1 returned NPC1 prom act inconclusive, FLuc modulator 11µM, Rab9 promoter act inconclusive, ELG1 genotoxic inconclusive and ELG1 DNA repair inconclusive.
`O=C(CN1C(=O)CCSc2ccc(S(=O)(=O)N3CCCC3)cc21)Nc1cccc(F)c1` gave FLuc modulator inactive.
COC(=O)c1cc(-c2ccccc2)sc1N was read as NPC1 prom act inactive, FLuc modulator 21µM, Rab9 promoter act inactive, SMN2 splice enh inactive, ELG1 genotoxic inconclusive and ELG1 DNA repair inconclusive.
Screening COc1ccc(Cn2c(SCc3ccc(C(=O)NCc4cccs4)cc3)nc3ccncc32)cc1 returned FLuc modulator inactive and SMN2 splice enh inactive.
Screening C=CC1=C2C=C(C3CC3)N(Cc3ccc4c(c3)OCO4)C=C2C(=O)C(C)(OC(=O)c2ccco2)C1=O (centres undefined) returned SMN2 splice enh inactive[9.22 µM].
Screening CCn1nc2cc(C(=O)NCCc3cccs3)ccc2c1OC returned NPC1 prom act 2.5µM, FLuc modulator 6.7µM, Rab9 promoter act 1.1µM, SMN2 splice enh inconclusive, ELG1 genotoxic inconclusive and ELG1 DNA repair inconclusive.
For COc1ccc(NC(=O)Nc2cccc(C)n2)cc1 the results were NPC1 prom act inconclusive, FLuc modulator 8.49µM, Rab9 promoter act inconclusive, SMN2 splice enh 11.2µM, ELG1 genotoxic 11.6µM and ELG1 DNA repair inconclusive.
Screening CCOC(=O)c1cc(-c2ccc(C#N)cc2)nc2c1c(C)nn2CCC#N returned NPC1 prom act inactive, FLuc modulator inactive, Rab9 promoter act inactive, SMN2 splice enh inactive, ELG1 genotoxic inactive and ELG1 DNA repair inconclusive.
Screening O=C(Nc1ccc(F)c(Cl)c1)N1CCC(CN2CCc3ccccc3C2)CC1 returned FLuc modulator inactive.
Screening Cc1ccc(NC(=O)CCS(=O)(=O)c2cc(Br)cc3c2N(C(=O)C2CC2)CC3)cc1 returned FLuc modulator inactive.
`Cc1ccc2oc(-c3ccc(C)c(NC(=O)c4ccc5c(c4)OCCO5)c3)nc2c1` gave FLuc modulator inactive and SMN2 splice enh inactive.
For Cc1ccc(-c2cc(NC(=O)CSc3n[nH]c(N)n3)n(-c3ccccc3)n2)cc1 the results were NPC1 prom act inactive, FLuc modulator 19µM, Rab9 promoter act inactive, SMN2 splice enh inactive, ELG1 genotoxic inactive and ELG1 DNA repair inactive.
`Cc1c(C(=O)N2CCc3ccccc3C2)oc2ccc(S(=O)(=O)N3CCCCCC3)cc12` gave NPC1 prom act inactive, FLuc modulator inactive, Rab9 promoter act inactive, SMN2 splice enh inactive, ELG1 genotoxic inactive and ELG1 DNA repair 16.4µM.
